{"source": "the supplement of paper PMC7156485", "conditions_in_all_cases": "concentration: 10 µM; 24 h", "key": {"[1]": {"system": "HCC1569", "test": "cell number relative to DMSO (% of DMSO); higher = more cells (less growth inhibition / toxicity)", "in_short": "(§1)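 Six fields per well were imaged at ×10 after the cells were fixed in 3.7% formaldehyde and stained with a rabbit anti-H1.0 antibody, an AlexaFluor 647 secondary and DAPI. The HCC1569 and TDF cells had been plated at 800 per well in 384-well plates (RPMI, 10% FBS) and treated in triplicate with compounds at 10 µM for 24 h at 37 °C. The values are the median of replicates of H1.0 nuclear intensity or cell number, as percent of the plate control. Smoothing for positional effects was applied to HCC1569 data.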"}, "[2]": {"system": "TDF", "test": "cell number relative to DMSO (% of DMSO); higher = more cells (less growth inhibition / toxicity)", "in_short": "as §1"}, "[3]": {"system": "TDF", "test": "H1.0 immunofluorescence intensity relative to DMSO (% of DMSO); higher = stronger H1.0 induction, active = 120 or more", "in_short": "as §1"}, "[4]": {"system": "HCC1569", "test": "H1.0 immunofluorescence intensity relative to DMSO (% of DMSO); higher = stronger H1.0 induction, active = 140 or more", "in_short": "as §1"}}, "note": "± gives the standard deviation of the averaged measurements.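 Throughout, for H1.0 immunofluorescence intensity relative to DMSO: TDF is a line of transformed human dermal fibroblasts of mesenchymal origin.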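 Throughout, for cell number relative to DMSO: TDF denotes transformed human dermal fibroblasts of mesenchymal origin.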", "data": [{"smiles": "CCCCC(=O)N(Cc1ccc(-c2ccccc2-c2nn[nH]n2)cc1)[C@H](C(=O)O)C(C)C", "values": [{"measurement": "cell number", "setting": "[1]", "result": 98.8}, {"measurement": "cell number", "setting": "[2]", "result": 112}, {"measurement": "H1.0 immunofluorescence intensity", "setting": "[3]", "result": "93.7 (inactive)"}, {"measurement": "H1.0 immunofluorescence intensity", "setting": "[4]", "result": "100 (inactive)"}]}, {"smiles": "O=C(O)/C=C/c1ccc(O)c(O)c1", "note": "[Caffeic acid]", "values": [{"measurement": "cell number", "setting": "[1]", "result": "98.5 ± 1.5"}, {"measurement": "cell number", "setting": "[2]", "result": "99.8 ± 4.1"}, {"measurement": "H1.0 immunofluorescence intensity", "setting": "[3]", "result": "94.5 (inactive)"}, {"measurement": "H1.0 immunofluorescence intensity", "setting": "[4]", "result": "96.2 (inactive)"}]}, {"smiles": "Cc1ccc(S(=O)(=O)N2c3ccccc3Oc3ccccc32)cc1", "note": "[10-[(4-methylphenyl)sulfonyl]-10H-phenoxazine]", "values": [{"measurement": "cell number", "setting": "[1]", "result": 53.5}, {"measurement": "cell number", "setting": "[2]", "result": 11.3}, {"measurement": "H1.0 immunofluorescence intensity", "setting": "[3]", "result": "161 (active)"}, {"measurement": "H1.0 immunofluorescence intensity", "setting": "[4]", "result": "154 (active)"}]}, {"smiles": "CCCCCC(O)C=CC=CCC=CCCCCC(=O)O", "note": "(stereo not given)", "values": [{"measurement": "cell number", "setting": "[1]", "result": 103}, {"measurement": "cell number", "setting": "[2]", "result": 97.9}, {"measurement": "H1.0 immunofluorescence intensity", "setting": "[3]", "result": "97.2 (inactive)"}, {"measurement": "H1.0 immunofluorescence intensity", "setting": "[4]", "result": "101 (inactive)"}]}, {"smiles": "COc1cc2ncnc(Nc3ccc(F)c(Cl)c3)c2cc1OCCCN1CCOCC1", "values": [{"measurement": "cell number", "setting": "[1]", "result": 80.2}, {"measurement": "cell number", "setting": "[2]", "result": 101}, {"measurement": "H1.0 immunofluorescence intensity", "setting": "[3]", "result": "105 (inactive)"}, {"measurement": "H1.0 immunofluorescence intensity", "setting": "[4]", "result": "112 (inactive)"}]}, {"smiles": "O=C1NC(=O)C(=Cc2ccc3nccnc3c2)S1", "note": "[PI 3-Kg Inhibitor]", "values": [{"measurement": "cell number", "setting": "[1]", "result": 103}, {"measurement": "cell number", "setting": "[2]", "result": 110}, {"measurement": "H1.0 immunofluorescence intensity", "setting": "[3]", "result": "87.2 (inactive)"}, {"measurement": "H1.0 immunofluorescence intensity", "setting": "[4]", "result": "114 (inactive)"}]}, {"smiles": "CC(C)n1cnc2c(NCc3ccccc3)nc(NCCCO)nc21", "note": "[Bohemine]", "values": [{"measurement": "cell number", "setting": "[1]", "result": 91.4}, {"measurement": "cell number", "setting": "[2]", "result": 87.5}, {"measurement": "H1.0 immunofluorescence intensity", "setting": "[3]", "result": "100 (inactive)"}, {"measurement": "H1.0 immunofluorescence intensity", "setting": "[4]", "result": "106 (inactive)"}]}, {"smiles": "C=CCCCCCCCCCCC(=O)O", "note": "[12-Tridecenoic acid]", "values": [{"measurement": "cell number", "setting": "[1]", "result": 99.7}, {"measurement": "cell number", "setting": "[2]", "result": 91.7}, {"measurement": "H1.0 immunofluorescence intensity", "setting": "[3]", "result": "106 (inactive)"}, {"measurement": "H1.0 immunofluorescence intensity", "setting": "[4]", "result": "98.7 (inactive)"}]}, {"smiles": "C=CCSC[C@H](N)C(=O)O", "note": "[(2R)-3-(allylsulfanyl)-2-aminopropanoic acid]", "values": [{"measurement": "cell number", "setting": "[1]", "result": 103}, {"measurement": "cell number", "setting": "[2]", "result": 95.1}, {"measurement": "H1.0 immunofluorescence intensity", "setting": "[3]", "result": "88.7 (inactive)"}, {"measurement": "H1.0 immunofluorescence intensity", "setting": "[4]", "result": "90.1 (inactive)"}]}, {"smiles": "CCCCOc1cc(CC2CNC(=O)N2)ccc1OC", "note": "(stereo not given)", "values": [{"measurement": "cell number", "setting": "[1]", "result": 101}, {"measurement": "cell number", "setting": "[2]", "result": 110}, {"measurement": "H1.0 immunofluorescence intensity", "setting": "[3]", "result": "85.3 (inactive)"}, {"measurement": "H1.0 immunofluorescence intensity", "setting": "[4]", "result": "86.2 (inactive)"}]}, {"smiles": "CN=C(NC#N)NCCSCc1csc(N=C(N)N)n1", "note": "[Tiotidine]", "values": [{"measurement": "cell number", "setting": "[1]", "result": 102}, {"measurement": "cell number", "setting": "[2]", "result": 88.1}, {"measurement": "H1.0 immunofluorescence intensity", "setting": "[3]", "result": "105 (inactive)"}, {"measurement": "H1.0 immunofluorescence intensity", "setting": "[4]", "result": "99.1 (inactive)"}]}, {"smiles": "Clc1ccc(C(Cn2ccnc2)OCc2ccsc2Cl)c(Cl)c1", "note": "(stereo not given) [Tioconazole]", "values": [{"measurement": "cell number", "setting": "[1]", "result": 102}, {"measurement": "cell number", "setting": "[2]", "result": 94.9}, {"measurement": "H1.0 immunofluorescence intensity", "setting": "[3]", "result": "103 (inactive)"}, {"measurement": "H1.0 immunofluorescence intensity", "setting": "[4]", "result": "113 (inactive)"}]}, {"smiles": "Cl.Cl.c1cnc(N2CCN(Cc3ccc4c(c3)OCO4)CC2)nc1", "note": "[Piribedil.2HCl]", "values": [{"measurement": "cell number", "setting": "[1]", "result": 100}, {"measurement": "cell number", "setting": "[2]", "result": 98.2}, {"measurement": "H1.0 immunofluorescence intensity", "setting": "[3]", "result": "92 (inactive)"}, {"measurement": "H1.0 immunofluorescence intensity", "setting": "[4]", "result": "107 (inactive)"}]}, {"smiles": "Cc1cc(N)c2ccccc2[n+]1CCCCCCCCCCCCCC[n+]1c(C)cc(N)c2ccccc21.[I-].[I-]", "note": "[Dequalinium analog, C-14 linker]", "values": [{"measurement": "cell number", "setting": "[1]", "result": 101}, {"measurement": "cell number", "setting": "[2]", "result": 102}, {"measurement": "H1.0 immunofluorescence intensity", "setting": "[3]", "result": "95.7 (inactive)"}, {"measurement": "H1.0 immunofluorescence intensity", "setting": "[4]", "result": "100 (inactive)"}]}, {"smiles": "CCCC(CCC)C(=O)NO", "note": "[N-hydroxy-2-propylpentanamide]", "values": [{"measurement": "cell number", "setting": "[1]", "result": 100}, {"measurement": "cell number", "setting": "[2]", "result": 102}, {"measurement": "H1.0 immunofluorescence intensity", "setting": "[3]", "result": "98.7 (inactive)"}, {"measurement": "H1.0 immunofluorescence intensity", "setting": "[4]", "result": "80.8 (inactive)"}]}, {"smiles": "CCCCCCCCCCCCC(O)C(=O)O", "note": "(stereo not given) [2-Hydroxymyristic acid]", "values": [{"measurement": "cell number", "setting": "[1]", "result": 103}, {"measurement": "cell number", "setting": "[2]", "result": 103}, {"measurement": "H1.0 immunofluorescence intensity", "setting": "[3]", "result": "95.6 (inactive)"}, {"measurement": "H1.0 immunofluorescence intensity", "setting": "[4]", "result": "102 (inactive)"}]}, {"smiles": "O=C(O)[C@@H]1C[C@H](C(=O)O)N1", "note": "[cis-Azetidine-2,4-dicarboxylic acid]", "values": [{"measurement": "cell number", "setting": "[1]", "result": 103}, {"measurement": "cell number", "setting": "[2]", "result": 101}, {"measurement": "H1.0 immunofluorescence intensity", "setting": "[3]", "result": "105 (inactive)"}, {"measurement": "H1.0 immunofluorescence intensity", "setting": "[4]", "result": "109 (inactive)"}]}, {"smiles": "NC(=O)c1cccc(N)c1", "note": "[3-aminobenzamide]", "values": [{"measurement": "cell number", "setting": "[1]", "result": 98.6}, {"measurement": "cell number", "setting": "[2]", "result": 102}, {"measurement": "H1.0 immunofluorescence intensity", "setting": "[3]", "result": "90.5 (inactive)"}, {"measurement": "H1.0 immunofluorescence intensity", "setting": "[4]", "result": "87.7 (inactive)"}]}, {"smiles": "CN(Cc1cnc2nc(N)nc(N)c2n1)c1ccc(C(=O)NC(CCC(=O)O)C(=O)O)cc1", "note": "(single isomer, unassigned; (-)) [(-)Amethopterin]", "values": [{"measurement": "cell number", "setting": "[1]", "result": 96.4}, {"measurement": "cell number", "setting": "[2]", "result": 96.2}, {"measurement": "H1.0 immunofluorescence intensity", "setting": "[3]", "result": "106 (inactive)"}, {"measurement": "H1.0 immunofluorescence intensity", "setting": "[4]", "result": "110 (inactive)"}]}, {"smiles": "O=C(Nc1nc2ccc(NC(=O)C34CC5CC(CC(C5)C3)C4)cc2s1)c1ccccc1", "values": [{"measurement": "cell number", "setting": "[1]", "result": 45}, {"measurement": "cell number", "setting": "[2]", "result": 20.4}, {"measurement": "H1.0 immunofluorescence intensity", "setting": "[3]", "result": "170 (active)"}, {"measurement": "H1.0 immunofluorescence intensity", "setting": "[4]", "result": "146 (active)"}]}, {"smiles": "O=C1CC(c2ccccc2)Oc2cc(O)cc(O)c21", "note": "(stereo not given) [Pinocembrin]", "values": [{"measurement": "cell number", "setting": "[1]", "result": 106}, {"measurement": "cell number", "setting": "[2]", "result": 100}, {"measurement": "H1.0 immunofluorescence intensity", "setting": "[3]", "result": "99 (inactive)"}, {"measurement": "H1.0 immunofluorescence intensity", "setting": "[4]", "result": "91.1 (inactive)"}]}, {"smiles": "COc1ccc2c3c1OC1CC(O)C=CC31CCN(C)C2", "note": "(stereo not given) [Galanthamine]", "values": [{"measurement": "cell number", "setting": "[1]", "result": 101}, {"measurement": "cell number", "setting": "[2]", "result": 110}, {"measurement": "H1.0 immunofluorescence intensity", "setting": "[3]", "result": "94 (inactive)"}, {"measurement": "H1.0 immunofluorescence intensity", "setting": "[4]", "result": "94.8 (inactive)"}]}, {"smiles": "O=C1NCCc2[nH]c(-c3ccncc3)cc21", "note": "[Cdc7/Cdk9 Inhibitor]", "values": [{"measurement": "cell number", "setting": "[1]", "result": 58.9}, {"measurement": "cell number", "setting": "[2]", "result": 35.3}, {"measurement": "H1.0 immunofluorescence intensity", "setting": "[3]", "result": "111 (inactive)"}, {"measurement": "H1.0 immunofluorescence intensity", "setting": "[4]", "result": "115 (inactive)"}]}, {"smiles": "Cl.NC1(C(=O)O)CC1", "note": "[1-Aminocyclopropanecarboxylic acid hydrochloride]", "values": [{"measurement": "cell number", "setting": "[1]", "result": 100}, {"measurement": "cell number", "setting": "[2]", "result": 102}, {"measurement": "H1.0 immunofluorescence intensity", "setting": "[3]", "result": "96.5 (inactive)"}, {"measurement": "H1.0 immunofluorescence intensity", "setting": "[4]", "result": "100 (inactive)"}]}, {"smiles": "CCCNCC(O)COc1ccccc1C(=O)CCc1ccccc1.Cl", "note": "[(S)-(-)-propafenone hydrochloride]", "values": [{"measurement": "cell number", "setting": "[1]", "result": 98.4}, {"measurement": "cell number", "setting": "[2]", "result": 104}, {"measurement": "H1.0 immunofluorescence intensity", "setting": "[3]", "result": "90.3 (inactive)"}, {"measurement": "H1.0 immunofluorescence intensity", "setting": "[4]", "result": "111 (inactive)"}]}]}
